# Source: PubChem
# Bst PK mod: alters activity of Bacillus stearothermophilus pyruvate kinase; purified pyruvate kinase, luminescence ATP production; ribose 5-phosphate activator present at AC10; Potency, µM; hit rate 1.2% among 51,000; AID 361; in the data active = potency below about 11 µM; inconclusive = mostly about 12 µM to 25 µM;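 the screen sought inhibitors and activators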;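 note: potency is the fitted concentration of half-maximal effect; scaled between full activation by ribose 5 phosphate and full inhibition by luteolin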
# UbGFP stabilizer: inhibits proteasome, raising ubiquitin-GFP reporter fluorescence; Potency, µM (highest dose often 45.9 µM), without a hit: top-dose activation (GFP accumulation), usual class: activators; 67,000 tested, under 10 active; Ubiquitin-GFP reporter cells, proteasome inhibition, GFP fluorescence; response scale: untreated = 0%, 10 µM MG-132 = 100%; active = well fitted activation curve with a large enough effect, not every such curve was filed as active; inconclusive = small, poorly fitted or top-dose-only effect, or another doubt; inactive = no such curve, though single readings can be large or run the other way; note: potency is the fitted concentration of half-maximal effect
#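 Reporter cells (U2OS, ubiquitin-G76V-GFP fusion) are plated overnight, then treated 4 hr at 37 °C with compound titrations from 46 uM down to 2.9 nM. Activity is scaled against untreated cells and 10 uM MG-132.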
# HBB splicing: alters splicing of the hemoglobin beta chain | HBB splicing reporter cell assay, activation; EGFP reporter with mutant IVS2-654 intron; response scale: normalised to 500 nM splice-correcting PNA | Potency, µM (doses to about 46.1 µM), without a hit: at the highest dose activation, most hits filed as activators | hit rate 0.06% among 65,000 | AID 925; note: potency is the fitted concentration of half-maximal effect; 0% is about no effect
#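 Compounds were applied for 2 days to HeLa EGFP-654 cells, 500/well in Optimem with 2% FCS. The reporter's EGFP is disrupted by mis-splicing of beta-globin intron IVS2-654. Readout: summed well GFP fluorescence from 488 nm laser scanning; reference was 500 nM antisense […] 654 PNA.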
# FLuc inh: inhibitors of firefly luciferase | Potency, µM (series often up to 57.1 µM), for inactives: top-dose activity change, negative = inhibition, usual class: inhibitors | purified firefly luciferase, luminescence, 8 min | AID 411 | hit rate 2.2% among 72,000; note: potency is the fitted concentration of half-maximal effect; % is set by controls: 0 for no effect and ±100 for the full control effect; nearly all actives have a fitted effect of over 40% in size
# Target sequence (P08659 whole entry, looked up): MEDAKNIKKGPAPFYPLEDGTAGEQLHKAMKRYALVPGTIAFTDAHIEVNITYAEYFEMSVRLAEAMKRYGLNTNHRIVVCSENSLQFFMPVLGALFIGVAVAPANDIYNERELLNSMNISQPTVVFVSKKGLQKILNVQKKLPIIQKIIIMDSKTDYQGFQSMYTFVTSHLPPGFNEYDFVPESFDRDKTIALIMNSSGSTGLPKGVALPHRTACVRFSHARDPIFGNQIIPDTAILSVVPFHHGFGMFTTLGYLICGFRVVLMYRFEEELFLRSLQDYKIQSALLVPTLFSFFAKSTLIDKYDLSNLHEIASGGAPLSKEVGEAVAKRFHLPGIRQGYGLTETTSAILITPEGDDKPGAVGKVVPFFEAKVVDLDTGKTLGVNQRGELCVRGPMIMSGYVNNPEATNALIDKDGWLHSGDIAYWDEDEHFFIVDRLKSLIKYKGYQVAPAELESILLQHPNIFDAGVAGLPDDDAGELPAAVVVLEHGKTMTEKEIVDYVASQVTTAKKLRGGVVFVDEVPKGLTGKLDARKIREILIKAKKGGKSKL
#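 Firefly luciferase (PKLight detection mix) with 10 uM ATP in pH 7.2 imidazole buffer (KCl, MgCl2, Tween 20, BSA). Compounds tested across a concentration series (qHTS). Luminescence read after 8 min at ambient temperature.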
# GFP derepression: derepresses silenced GFP locus in mouse C127i cells. mouse C127i GFP locus derepression, cytometry, 30 h. Potency, µM (series often up to 46.1 µM), for the others: at the top dose GFP derepression (activation). hit rate 0.09% among 68,000. AID 597; note: % of control where 0% means no effect
#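 Locus derepression in mouse mammary C127i cells whose integrated CMV-GFP reporter is normally silent; GFP expression after 30 h compound treatment was quantified by counting fluorescent cells.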
# Active calls of the source: *; i = inactive; u = inconclusive; x = not tested or not shown; [ ] = dose if it differs, or a comment. Shown are actives, neighbours in structure and some others; about 2.6% of the full set was active somewhere. Unless noted, calls come from the whole dose curve; as a rule, active = well fitted curve in the direction sought with a large enough effect; inconclusive = small, poorly fitted or top-dose-only effect, or another doubt; inactive = no such curve, though single readings can be large; an effect the other way counts as inactive or inconclusive.
SMILES,Bst PK mod,UbGFP stabilizer,HBB splicing,FLuc inh,GFP derepression
O=C(Nc1ccc(F)cc1)N(Cc1ccco1)Cc1cc2cc3c(cc2[nH]c1=O)OCO3,3.8*,-3%,x,-1%,4%
CCC(=O)[C@]12O[C@@]3(C4C(=O)OCCC41)N(CC)C(C)=C(C(=O)OC)C(c1ccccc1)N3C2=O (some centres undefined),x,x,1%[9.22 µM],x,x
NC(=O)c1ccc(-c2nc(-c3ccc4c(c3)OCO4)c(-c3ccccn3)[nH]2)cc1,x,-1%,x,7.9µM*,0%
O=C(NC1CCCCC1)c1noc2c1CCCCC2,x,19%,-2%,20µM*,6%
O=C(O)[C@@H]1[C@H](C(=O)O)[C@H]2C(=O)C=C[C@H]1N2Cc1ccccc1,x,-3%[9.17 µM],0%[9.22 µM],3%[11.4 µM],-3%[9.22 µM]
CC(C)c1ccc(NC(=O)c2cccnc2)cc1,x,-16%[9.17 µM],0%[0.0738 µM],16µM*,0%
COc1ccccc1N=c1oc2cc(O)ccc2cc1C(N)=O,x,-6%,1%,7.9µM*,3%
CCCCNc1nc(C)nc2c1nc(-c1ccccc1)n2CCN1CCCC1,x,-9%,-1%,x,x
O=C(CC1Oc2ccccc2NC1=O)NCc1ccccc1 (centres undefined),x,18%,-1%,0%,-4%
CCc1ccc2[nH]c(=O)c(CN(CCCN3CCOCC3)C(=O)Nc3ccc(Cl)cc3)cc2c1,6.6*,-8%,x,-1%,-2%
COC(=O)[C@H]1[C@@H]2C[C@H]3c4[nH]c5ccccc5c4CCN3C[C@@H]2CC[C@@H]1O,x,5%,x,0%[11.4 µM],2%[9.22 µM]
O=C(Nc1ccc(N2CCCCC2)cc1)c1ccc(F)cc1,x,5%,0%[57.5 µM],4µM*,-2%
COc1cccc(-c2nn(C)c3sc(C(=O)N4CCN(c5ccccn5)CC4)cc23)c1,7.3*,24%,-2%,-1%,6%
CCOc1ccc(-c2cc(CCCC(=O)NCc3cccnc3)no2)cc1,x,8%,-1%,13µM*,-2%
O=C(Oc1ccccc1)c1ccc(COC(=O)c2cnccn2)cc1,>57,-6%,0%,-11%,-4%
O=C(Nc1ccc2c(c1)nc1n2CCOC1)c1ccco1,u,x,5%[0.369 µM],16µM*,-2%
COc1cccc(NC(=O)COc2ccccc2C(N)=O)c1,u,3%,0%,7.9µM*,4%
COc1ccc(Nc2cc(C)nc(N3CCOCC3)n2)cc1,1.5*,x,3%[0.369 µM],-3%,0%
COCc1cc(=O)[nH]c(Nc2nc3ccccc3o2)n1,>26,x,x,-15%[25.5 µM],5%[20.6 µM]
c1ccc2c(c1)oc1c(Nc3ccc(CN4CCOCC4)cc3)ncnc12,i,1%,-1%[0.369 µM],16µM*,2%
CCC(=O)OCC(=O)[C@@]1(OC(=O)CC)[C@H](C)C[C@@H]2[C@H]3CCC4=CC(=O)C=C[C@]4(C)[C@]3(Cl)[C@@H](O)C[C@@]21C,x,0%[20.5 µM],0%[20.6 µM],5%[25.5 µM],-2%[20.6 µM]
CCc1ccc(NC(=O)c2noc3c2CCCCC3)cc1,>57,-2%,1%,-22%,-1%
O=C(Nc1nnc(CCN2CCOCC2)s1)C1CCCCC1,10*,-6%,-2%,13µM*,6%
Cc1occc1C(=O)Nc1ccc2c(c1)CCC2,x,0%,3%,25µM*,0%
Cc1c(N=Cc2ccc(Cl)o2)c(=O)n(-c2ccccc2)n1C,>57,8%,-1%,1%,2%
SMILES,Bst PK mod,UbGFP stabilizer,HBB splicing,FLuc inh,GFP derepression
N#Cc1nc(-c2ccc(Cl)cc2)oc1N1CCCCC1,5.1*,x,x,2%[25.5 µM],0%[20.6 µM]
O=C(Nc1ccccn1)c1ccc2ccccc2n1,9*,4%,0%,3.2µM*,1%
O=C(N/N=C\c1ccccc1O)c1ccccc1O,x,1%,x,1%,0%
COC(=O)c1ccc(OCC(=O)c2ccc(O)cc2O)cc1,x,16%,6%[1.84 µM],13µM*,8%
CCNc1ncc2nc(-c3ccc(OC)cc3)c(=O)n(-c3ccc(OC)cc3)c2n1,x,13%,u,0%[11.4 µM],2%[9.22 µM]
Cc1ccc(-n2c(C)cc(C(=O)CSc3nncs3)c2C)cc1,i,-1%,0%[57.5 µM],25µM*,1%
COc1ccc(Nc2cc(C(=O)NCCCN3CCN(C)CC3)c3ccccc3n2)cc1OC,i,29%,0%,25µM*,-1%
CCn1c(SCC(=O)Nc2ccc(N3CCOCC3)c(Cl)c2)nnc1-c1ccc(N)cc1,x,-4%,-1%,13µM*,2%
C#CCCCO/N=C1/C[C@@H](O)[C@@H](O)[C@@H]2[C@@H]3C(=O)N(C4CCCCC4)C(=O)[C@H]3CC[C@@H]12,x,x,3%[9.22 µM],-2%[11.4 µM],x
CC(C)NC(=O)NC(=O)COc1ncnc2sccc12,>57,16%,0%,1%,1%
O=C(c1ccccc1)c1ccc2n1CC[C@H]2C(=O)O,x,0%[20.5 µM],-1%[20.6 µM],2%[25.5 µM],-2%[20.6 µM]
